The values that follow come from PubChem BioAssay (EPA / NIEHS).

The structures appear in SMILES notation. The source made the active and inactive calls. The calls were made as follows: active = hit-call score of the fitted dose curve at least 0.9, where 1 is the maximum; inactive = score below 0.9.

One may read the AC50 as the concentration giving half of the maximal activity seen.

Read-out in the test: Glutathione S-transferase M3 (GSTM3), GSTM3 (gene 2947)
Briefly: LTEA_HepaRG_GSTM3: Life Technologies and Expression Analysis (LTEA) Assay for Glutathione S-transferase M3 (GSTM3) using HepaRG (AID 2283501). Conditions: mRNA level, 48 h; actives raise or lower the signal. The protocol: LTEA_HepaRG is a cell based, multiplexed-readout assay that uses HepaRG, a human liver cell line, with measurements taken at 48 hours after chemical dosing on a 96-well plate.LTEA_HepaRG_GSTM3 is one of 102 assay component(s) measured in the LTEA HepaRG cell culture assay. It is a marker of Oxidative Stress.Data from the assay component LTEA_HepaRG_GSTM3 was analyzed into 1 endpoint. This assay endpoint, LTEA_HepaRG_GSTM3, was analyzed with bidirectional fitting relative to DMSO as the negative control and baseline of activity. Using a type of inducible reporter, measures of mRNA induction for gain or loss-of-signal activity can be used to understand regulation of transcription factor activity. To generalize the intended target to other relatable targets, this assay endpoint is annotated to the transferase intended target family, where the subfamily is alkyl and aryl transferase.
A total of 1060 chemcials from the ToxCast library were tested in eight-point concentration-response experiments. Cell culture and cytotoxicity assays were conducted at Thermo Fisher Scientific's Custom Services facility (Madison, WI). A single lot of human HepaRG cells (Thermo Fisher Scientific, Frederick, MD) was used for the cell culture experiments. 96-well format collagen type I coated plates of human HepaRG cells were prepared using established methods. Briefly, cryopreserved HepaRG cells were thawed, plated at a density of approximately 100,000 cells/well in HepaRG Thaw, Plate, and General Purpose media (HPRG770, Thermo Fisher Scientific), and incubated for 48 hours. 0.5% DMSO was selected as vehicle control to balance the requisite need of DMSO in HepaRG cultures to maintain differentiation (for example, baseline metabolism, proportions of hepatocytes vs. cholangiocytes), while enabling further hepatic receptor pathway activation (for example, PXR and CAR) in response to chemical exposure. 48 hours after plating, the culture medium was replaced with HepaRG Serum-Free Incudtion Media. Cells were exposed to each test chemical in duplicate and maintained in CO2 incubators for another 48 hours. Chemical plates were thawed to room temperature and 200x concentrations of treatment groups were prepared. 8-point conentration-reponse curves were made with the highest exposure at 100 uM, followed by half-log dilutions, all in 0.5% DMSO. Each test plate contained variouse controls, induction positive controls (1mM phenobarbital), cytotoxicity positive controls ([…] aflatoxin B1), vehicle controls (0.5% DMSO), and total lysis controls (0.5% DMSO). Cell morphology images were taken using an Essen IncuCyte FLR automated microscope, with six 96-well plates imaged in about 24 minutes. Images were captured and exported and JPEG files. Spent culture media was transfered to black-well plates for the LDH assay, and remaining media was sorted at -80 C for later use. Cells were treated with RLT buffer and frozen until shipped for gene expression analysis. Total RNA was isolated from the cell suspension in 75 uL of Buffer RLT (Qiagen, Germantown, MD 20874) by Quintiles/Expression Analysis (Durham, NC) using a custom isolation procedure. Total RNA from each plate well was transferred to a preamplification plate. Fluidigm's 96.96 Dynamic ArrayTM (Fluidigm, Amsterdam, the Netherlands) technology was used for gene expression analyses by quantitative reverse transcription polymerase chain reaction (qRT-PCR, performed by Quintiles/Expression Analysis, Durham, NC)89. Standard TaqManTM Assays (Applied Biosystems/ThermoFisher Scientific, Foster City, CA) were used to assess the expression of 93 genes selected based on their selectivity and sensitivity to important hepatic receptors known to be modulated by environmental chemicals; importance in human hepatocyte functionality; and hepatotoxicity. […]
For `CC[C@H](C)[C@H]1O[C@]2(C=C[C@@H]1C)C[C@@H]1C[C@@H](C/C=C(\C)[C@@H](O[C@H]3C[C@H](OC)[C@@H](O[C@H]4C[C@H](OC)[C@@H](NC)[C@H](C)O4)[C@H](C)O3)[C@@H](C)/C=C/C=C3\CO[C@@H]4[C@H](O)C(C)=C[C@@H](C(=O)O1)[C@]34O)O2`, the compound was classed as inactive.

With `Cc1ccn2nc(S(=O)(=O)Nc3c(F)cccc3F)nc2n1`, the outcome was inactive.

Take `CCNc1nc(Cl)nc(NC(C)(C)C#N)n1`: the outcome was inactive.

Take `CC(=NC#N)N(C)Cc1ccc(Cl)nc1`: the call was inactive.

For `CCC(CC)Nc1c([N+](=O)[O-])cc(C)c(C)c1[N+](=O)[O-]`, the result was inactive.

Regarding `CNc1cnn(-c2cccc(C(F)(F)F)c2)c(=O)c1Cl`, the compound was called inactive.

In the case of `CCOP(=S)(OCC)Oc1cc(C)nc(C(C)C)n1`, the result was inactive.

As for `CC(C)=CC1C(C(=O)OCN2C(=O)C3=C(CCCC3)C2=O)C1(C)C` (stereo not given), the result was inactive.

In the case of `CCOP(=S)(OCC)SCCSCC`, the compound was classed as inactive.

Consider `CC(C)N(C(=O)SCC(Cl)=C(Cl)Cl)C(C)C`, for which the compound was classed as inactive.

Regarding `FC(F)C(F)(F)OCC(Cn1cncn1)c1ccc(Cl)cc1Cl` (stereo not given), the AC50 is 73.6 µM (active).

On to `CC1(C(=O)Nc2ccc(O)c(Cl)c2Cl)CCCCC1`, for which the call was inactive.

Turning to `C=C(C)[C@H]1Cc2c(ccc3c2O[C@@H]2COc4cc(OC)c(OC)cc4[C@@H]2C3=O)O1`, the concentration at half-maximal activity (AC50) is 23.9 µM (active).

Regarding `C[Si](Cn1cncn1)(c1ccc(F)cc1)c1ccc(F)cc1`, the AC50 is 74.9 µM (active).

With `COc1ccc(C(=CC(=O)N2CCOCC2)c2ccc(Cl)cc2)cc1OC`, the compound was called inactive.

For `CSc1nc(NC(C)C)nc(NC(C)C)n1`, the compound was classed as inactive.

For the compound `CN1COCN(Cc2cnc(Cl)s2)C1=N[N+](=O)[O-]`, the result was inactive.

Regarding `C[N+]1(C)CCCCC1`, the outcome was inactive.

In the case of `CCCCOC(=O)[C@@H](C)Oc1ccc(Oc2ccc(C#N)cc2F)cc1`, the result was inactive.

`CCCCN(CC)c1c([N+](=O)[O-])cc(C(F)(F)F)cc1[N+](=O)[O-]`: the call was inactive.

For `CC(C)[C@H](C(=O)O[C@H](C#N)c1cccc(Oc2ccccc2)c1)c1ccc(Cl)cc1`, the call was inactive.

With `CSc1nnc(C(C)(C)C)c(=O)n1N`, the compound was classed as inactive.

In the case of `Cc1cc(C2CC2)nc(Nc2ccccc2)n1`, the call was inactive.

As for `CCCSP(=O)(OCC)SCCC`, the outcome was inactive.

Turning to `O=C(O)c1cc(Oc2ccc(C(F)(F)F)cc2Cl)ccc1[N+](=O)[O-]`, the compound was called inactive.

Consider `CCOC(=O)COc1cc(-c2nn(C)c(OC(F)F)c2Cl)c(F)cc1Cl`, for which the call was inactive.

Consider `CCOP(=S)(OCC)Oc1ccc2c(C)c(Cl)c(=O)oc2c1`, for which the compound was classed as inactive.

In the case of `CCC(=NOC/C=C/Cl)C1=C(O)CC(C2CCOCC2)CC1=O` (stereo not given), the call was inactive.

Regarding `CON=C(C(=O)OC)c1ccccc1CON=C(C)c1cccc(C(F)(F)F)c1`, the result was inactive.

For the compound `CCOP(=O)(OCC)Oc1cc(C)nc(C(C)C)n1`, the call was inactive.

In the case of `N#CSCSC#N`, the call was inactive.

With `CCC(=O)Nc1ccc(Cl)c(Cl)c1`, the outcome was inactive.

For the compound `O=c1ccc(=O)[nH][nH]1`, the outcome was inactive.

On to `CN(C)[C@@H]1C(=O)C(C(N)=O)=C(O)[C@@]2(O)C(=O)C3=C(O)c4c(O)cccc4[C@@](C)(O)[C@H]3[C@H](O)[C@@H]12`, for which the compound was classed as inactive.

With `CCOC(=O)CC(SP(=O)(OC)OC)C(=O)OCC` (stereo not given), the outcome was inactive.

With `C#CCC1=C(C)C(OC(=O)C2C(C=C(C)C)C2(C)C)CC1=O` (stereo not given), the compound was classed as inactive.

With `C#CC(C)(C)NC(=O)c1cc(Cl)cc(Cl)c1`, the outcome was inactive.

As for `CCOP(=S)(OCC)OC(Cl)C(Cl)(Cl)Cl` (stereo not given), the result was inactive.

Regarding `CN(C)C(=O)Nc1cccc(C(F)(F)F)c1`, the compound was classed as inactive.

For `COP(=O)(OC)C(O)C(Cl)(Cl)Cl` (stereo not given), the call was inactive.
